Assay outcomes as filed in PubChem BioAssay.
CHT inh: inhibits the human high affinity choline transporter | Q9GZV3 | CHT-expressing cells, membrane potential dye, choline response; stronger effect = lower value | B-score at 10 µM | 310,000 compounds, 0.86% hits;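 active = B-score over 3 SD under the library average, and starting fluorescence ratio not unusually high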;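 note: choline stimulus applied at its EC90 after an EC20 pre-addition; B-score computed on integrated fluorescence ratio after choline addition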
Target sequence (Q9GZV3 whole entry, looked up): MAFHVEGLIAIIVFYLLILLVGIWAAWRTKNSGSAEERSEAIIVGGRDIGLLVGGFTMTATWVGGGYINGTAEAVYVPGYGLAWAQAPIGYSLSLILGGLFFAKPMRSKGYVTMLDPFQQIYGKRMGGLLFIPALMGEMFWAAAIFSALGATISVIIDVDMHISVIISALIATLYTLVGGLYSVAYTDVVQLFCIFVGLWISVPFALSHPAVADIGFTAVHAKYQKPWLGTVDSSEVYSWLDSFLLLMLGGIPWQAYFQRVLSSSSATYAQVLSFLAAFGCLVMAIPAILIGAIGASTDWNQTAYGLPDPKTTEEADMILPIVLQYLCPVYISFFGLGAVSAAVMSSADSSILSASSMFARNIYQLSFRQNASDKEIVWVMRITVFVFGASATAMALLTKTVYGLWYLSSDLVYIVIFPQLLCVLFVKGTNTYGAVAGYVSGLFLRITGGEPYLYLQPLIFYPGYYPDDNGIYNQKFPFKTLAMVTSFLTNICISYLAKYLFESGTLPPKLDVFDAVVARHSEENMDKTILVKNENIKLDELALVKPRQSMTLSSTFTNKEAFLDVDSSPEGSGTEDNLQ
CHT PAM: allosteric activators of human choline transporter CHT | CHT-expressing cells, membrane potential dye, choline EC20; stronger effect = higher value; LV-AA mutant CHT in HEK293 cells | B-score at 10 µM | 310,000 compounds, 0.49% hits | AID 488977;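 active = initial fluorescence not abnormally high and integrated response B-score, plate-corrected, over 3 SD above library mean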
ANO1 activ: activators or potentiators of mouse TMEM16A chloride channel. AID 623877. 340,000 compounds, 0.3% hits. HEK293 TMEM16A/YFP-H148Q/I152L, iodide quench fluorescence; stronger effect = lower value. Q8BHY3. B-score at 10 µM;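 active = fluorescence-ratio B-score plate-corrected deviation score at least 3 library SD below zero, with starting fluorescence score within 5 deviations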;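 note: channel opened by trigger with iodide after compound preincubation; score built on the fluorescence ratio of max minus min over baseline; more negative score means more quench and so TMEM16A activation or potentiation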
ANO1 block: mouse TMEM16A channel inhibition, primary screen | Q8BHY3 | HEK293 TMEM16A/YFP iodide influx fluorescence, ionomycin | normalized B-score (activity score, 25-100; higher = stronger inhibition) at 10 µM | 310,000 compounds, 1.2% hits | AID 588511;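 active = ratio plate-corrected score three or more library SD toward inhibition, starting fluorescence score within five deviations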;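 note: score derived from kinetic fluorescence span divided by baseline fluorescence per well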
CHT block conf: human CHT inhibition, confirmatory screen; shares compounds with CHT inh; CHT-expressing cells, choline membrane potential dye; LV-to-AA substituted CHT, HEK293 cells; 2,400 compounds, 70% hits; CHT activity remaining % of control (stronger effect = lower value), % at 10 µM;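 active = choline transporter activity left, mean of duplicates at 10 µM, below buffer-only control mean minus 3 SD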;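 note: depolarization triggered by choline at its EC90 following an EC20 pre-addition; 0% = hemicholinium-3 full block and 100% = buffer-only control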
HEK293 MPD ctr: CHT inhibitor counter-screen hit in parental HEK293 cells. 2,400 compounds, 4% hits. membrane potential ratio readout (active if shifted either direction beyond buffer ±3SD; no single direction) at 10 µM. membrane potential dye, choline response; active = decrease or increase beyond buffer ±3SD. shares compounds with CHT inh;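 note: parental cells lack the transporter so any hit is non-specific; ratio is peak minus trough fluorescence over baseline after EC90 choline challenge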
Active calls of the source: *. An excerpt weighted towards active compounds, which were near 2.4% of everything screened.

For CN(CC(=O)Nc1ccc(F)cc1)C(=O)c1cccc(S(=O)(=O)N2CCN(c3ccc(F)cc3)CC2)c1 the results were CHT inh inactive, CHT PAM inactive, ANO1 activ inactive and ANO1 block inactive.
For Nc1nnc(SCC(=O)Nc2nnc(-c3ccccc3)o2)s1 the results were ANO1 activ inactive.
Cc1ccc(NC(=O)Cc2ccccc2)c(C)c1 was read as CHT inh inactive, CHT PAM inactive and ANO1 block inactive.
For CCCC1=NN2C(=N)/C(=C\c3ccc(SCc4ccco4)o3)C(=O)N=C2S1 the results were CHT inh -5.82*, CHT PAM inactive, ANO1 activ inactive, ANO1 block inactive, CHT block conf 69.4%* and HEK293 MPD ctr inactive.
`CCOc1ccccc1/C=C/C(=O)NCC(=O)N1CCC(N(C)C2CCCCC2C)CC1` (stereo not given) gave CHT inh -5.47*, CHT PAM inactive, ANO1 activ inactive, ANO1 block inactive, CHT block conf 11.4%* and HEK293 MPD ctr inactive.
`CCOc1cc2[nH]c(=S)n(C3CCN(Cc4ccccc4)CC3)c(=O)c2cc1OCC` gave CHT inh -5.76*, CHT PAM inactive, ANO1 activ inactive, ANO1 block inactive, CHT block conf inactive and HEK293 MPD ctr inactive.
Screening C=CC[C@H]1CC(Cc2ccccc2)=C[C@H](CC=C)N1 returned CHT inh -8.64*, CHT PAM inactive, ANO1 activ inactive, ANO1 block inactive, CHT block conf -13.2%* and HEK293 MPD ctr -17*.
For CNC(=S)NCCc1ccc(OC)c(OC)c1 the results were CHT inh inactive, CHT PAM inactive, ANO1 activ inactive and ANO1 block inactive.
O=[N+]([O-])c1cc(-c2ncccn2)c([N+](=O)[O-])s1 was read as CHT inh -6.31*, CHT PAM inactive, ANO1 activ inactive, ANO1 block inactive, CHT block conf 48.5%* and HEK293 MPD ctr inactive.
OCCNc1nc(Nc2ccccc2)nc2ccccc12 was read as CHT inh inactive, CHT PAM inactive, ANO1 activ inactive and ANO1 block inactive.
Screening C=CCSc1nc2ccccc2n1Cc1nnc(-c2cccs2)o1 returned CHT inh -6.17*, CHT PAM inactive, ANO1 activ inactive, ANO1 block inactive, CHT block conf 59.5%* and HEK293 MPD ctr inactive.
For CCOC(=O)N1CCN(C(=O)C2CCCN(c3ncnc4c3nc3n4CCCCC3)C2)CC1 (stereo not given) the results were CHT inh -9.32*, CHT PAM inactive, ANO1 activ inactive, ANO1 block inactive, CHT block conf 10.7%* and HEK293 MPD ctr inactive.
`OCCCNC(=S)Nc1ccc2nc(-c3ccccn3)c(-c3ccccn3)nc2c1` gave CHT inh inactive, CHT PAM inactive, ANO1 activ inactive and ANO1 block inactive.
CCN(CC)C(=S)SCC(=O)Nc1ccc(S(N)(=O)=O)cc1 was read as CHT inh -5.58*, CHT PAM inactive, ANO1 activ inactive, ANO1 block inactive, CHT block conf inactive and HEK293 MPD ctr inactive.
For O=[N+]([O-])c1ccc(N2CCCC2)nc1 the results were CHT inh inactive, CHT PAM inactive, ANO1 activ inactive and ANO1 block inactive.
COC(=O)CNC(=O)CN1c2cccc3cccc(c23)S1(=O)=O was read as CHT inh inactive, CHT PAM inactive, ANO1 activ inactive and ANO1 block inactive.
O=C(NC1CCS(=O)(=O)C1)/C(=C\c1ccc(F)cc1)NC(=O)c1ccccc1 (stereo not given) was read as CHT inh inactive, CHT PAM inactive, ANO1 activ inactive and ANO1 block inactive.
`O=C1CC2(CCN(C(=O)c3cccc(Cl)c3)CC2)Oc2ccccc21` gave CHT inh inactive, CHT PAM inactive, ANO1 activ inactive and ANO1 block inactive.
For CC1=NN(C(=O)CSCc2ccccc2)C(O)(c2ccc(Cl)cc2)C1 (stereo not given) the results were CHT inh -6.51*, CHT PAM inactive, ANO1 activ inactive, ANO1 block inactive, CHT block conf inactive and HEK293 MPD ctr inactive.
For Cc1ccc(C(C)NC(=S)NC2CCCCC2)cc1C (stereo not given) the results were CHT inh -12.3*, CHT PAM inactive, ANO1 activ inactive, ANO1 block inactive, CHT block conf 22.5%* and HEK293 MPD ctr inactive.
For Cc1ccc(-c2nc3c(Cl)cc(Cl)cc3c(=O)n2O)cc1 the results were CHT inh -5.45*, CHT PAM inactive, ANO1 activ inactive, ANO1 block 100*, CHT block conf 45.8%* and HEK293 MPD ctr inactive.
CCc1noc(C)c1C(=O)OCC(=O)Nc1ncc(Cl)cc1Cl was read as CHT inh inactive, CHT PAM inactive, ANO1 activ inactive and ANO1 block inactive.
For O=[N+]([O-])c1cccc(S(=O)(=O)Nc2ccc(Cc3ccncc3)cc2)c1 the results were CHT inh -6.13*, CHT PAM inactive, ANO1 activ inactive, ANO1 block inactive, CHT block conf 58.9%* and HEK293 MPD ctr inactive.
`Cc1nnc(NCc2cccc(Cl)c2)c2ccccc12` gave CHT inh -10.2*, CHT PAM inactive, ANO1 activ inactive, ANO1 block inactive, CHT block conf 20.0%* and HEK293 MPD ctr inactive.
Screening Cc1nn(CC2CCCCC2)c(N)c1-c1ccccc1 returned CHT inh inactive, CHT PAM inactive, ANO1 activ inactive and ANO1 block inactive.
Screening COc1ccc(C(=O)NCc2cnn(C)c2)cc1OC1CCN(C(C)C)CC1 returned ANO1 activ inactive and ANO1 block inactive.
Screening CCOC(=O)c1cnc2c(Cl)cccc2c1NCCN1CCOCC1 returned CHT inh -5.76*, CHT PAM inactive, ANO1 activ inactive, ANO1 block inactive, CHT block conf inactive and HEK293 MPD ctr 2.81*.
Screening Cc1ccc(S(=O)(=O)Nc2ccc(NC(=O)c3c(F)c(F)c(F)c(F)c3F)cc2)cc1 returned CHT inh inactive, CHT PAM inactive, ANO1 activ inactive and ANO1 block inactive.
Screening CN1C(=O)CC(c2ccccc2)CC1=O returned CHT inh -13.1*, CHT PAM inactive, ANO1 activ inactive, ANO1 block inactive, CHT block conf inactive and HEK293 MPD ctr inactive.
